Screens as filed in PubChem.
A selection: hits, their analogues and other compounds. The true share with any hit is near 3.4%.
HIV Env fusion – inhibitors of HIV-1 Env-driven cell-cell fusion, primary screen, HeLa-JRFL effector, CEM21 target cells, luciferase | inhibition, % at 12.3 µM | 360,000 compounds, 1.1% hits;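 active = mean replicate inhibition score of at least 50 and every replicate individually at or above 50; inconclusive = only one of the two criteria met; inactive = mean below 50 and not all replicates reaching 50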;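 note: 0% = plate neutral controls and 100% = maraviroc near 300 nM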
miR-122 sensor – miR-122 Renilla sensor signal increase in Huh7, primary screen, miR-122 inhibitor project, cell-based, single point, plate reader. Huh7 miR-122 Renilla luciferase sensor, 48 h; neutral wells = 0, positive control = 100. activation (reporter increase), % at 12.5 µM. 340,000 compounds, 0.3% hits. AID 602342, 2012;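 active = mean replicate activation score at least 90 and every replicate individually at or above 90; inconclusive = only one of the two criteria met; inactive = neither criterion met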;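 note: higher luciferase means less miR-122 activity so hits act as miR-122 inhibitors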
Wnt act – Wnt/beta-catenin pathway activators, primary screen, cell-based, plate reader, single point. Wnt/beta-catenin reporter cell assay, activator. activation, % at 9.35 µM. 300,000 compounds, 1.2% hits; in the data active = activation above about 30%, passing the limit was not always enough; inconclusive = no clear call, values can overlap the other calls;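 note: 0% = neutral control wells and 100% = positive control wells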
esBAF inh – Bmi1 luciferase reporter increase in mESCs, primary screen, esBAF inhibitor project, mouse ES cells, Bmi1 luciferase knock-in, single point | 24 h; 100% = twice the neutral-well signal | reporter increase, % at 12.5 µM | AID 602393, 2012 | 350,000 compounds, 2% hits; in the data active = activation above about 40%; inconclusive = no clear call, values can overlap the other calls;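 note: 0% = median of the plate's neutral control wells and 100% = double that signal; a rise in the Bmi1 reporter signal indicates esBAF inhibition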
MITF act – activators of MITF-driven TRPM1 promoter reporter, primary screen, cell-based, SK-MEL-5, luciferase, single point | SK-MEL-5 TRPM1-promoter luciferase, 24 h; % of positive control, neutral wells = 0 | activation, % at 12.5 µM | 300,000 compounds, 0.75% hits;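 active = mean activation of at least 80% with every replicate also reaching 80%; inconclusive = mean reaches 80% but some replicate falls short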;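 note: 0% = neutral control wells and 100% = parthenolide positive control wells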
An asterisk follows results filed as active; ? = inconclusive; . = no result shown; [ ] = another dose, or the depositor's remark.

SMILES	HIV Env fusion	miR-122 sensor	Wnt act	esBAF inh	MITF act
Cc1ccc(-n2c(C)nc3oc4ccccc4c(=O)c3c2=O)cc1	-198	11	?	56*	12
COc1ccc(-c2nnc(SCc3ccccc3F)o2)cc1OC	.	-2	.	66*	71
COc1cc(OC)cc(C(=O)NC(=S)Nc2ccc3c4c(cccc24)CC3)c1	.	-2	.	.	9
C/C(=N\Nc1ccc(S(=O)(=O)Nc2ccccc2)cc1[N+](=O)[O-])c1ccc(N2CCOCC2)cc1	5	22	-2	3	-6
O=C(COc1ccccc1[N+](=O)[O-])Nc1cccnc1	-69	2	?	45*	61
CC(=O)c1cccc(OCc2cc(C(=O)N(C)CCC3CCOCC3)no2)c1	-39	-4	21	52*	63
CCN1CCN(Cc2ccc(NC(=O)Nc3ccccc3Cl)cc2)CC1	-23	-2	15	-9	55
CCN1C(=O)[C@H]2[C@@H](c3ccc(C)cc3)N3C(=O)N(c4ccc(C)cc4)C(=O)[C@@]3(CC)[C@H]2C1=O	1	-5	5	47*	5
NC(=O)c1cc([N+](=O)[O-])ccc1NCc1ccc(F)cc1	-29	.	5	27	.
O=C1C2C3C=CC(C3)C2C(=O)N1c1ccccc1OS(=O)(=O)c1ccccc1 (configuration not stated)	14	-2	-2	.	6
C[C@H]1CCCCO[C@@H](CN(C)S(=O)(=O)c2ccccc2)[C@@H](C)CN([C@@H](C)CO)C(=O)c2cc(NS(=O)(=O)c3ccc(F)cc3)ccc2O1	33[16.7 µM]	-13[16.7 µM]	.	-2	.
O=C(Nc1ccc2c(c1)CN(C(=O)Nc1ccc(F)cc1)CC2)c1ccccn1	-130	10	-3	47*	.
CC(=O)c1ccc(NC(=O)CN2CCCC2)cc1	2	-7	2	50*	.
CNC[C@@H]1OCCCC[C@@H](C)Oc2ccc(NC(=O)Nc3ccc(C(F)(F)F)cc3)cc2C(=O)N([C@H](C)CO)C[C@@H]1C	-2[16.7 µM]	3[16.7 µM]	.	-3	.
C[C@H](CO)N1C[C@H](C)[C@@H](CN(C)C(=O)C2CCOCC2)Oc2ncc(C3=CCCCC3)cc2C1=O	-10[16.7 µM]	9[16.7 µM]	.	7	.
O=C(c1ccco1)n1nc(-c2ccco2)nc1SCc1ccccc1	4	-10	22	45*	37
COc1ccc(CNS(=O)(=O)c2ccc(OC)cc2)cc1	.	3	.	-2	-6
C=CCC[C@H](Cc1ccc(F)cc1)C(=O)OC[C@@H](NC(=O)[C@H](CC=C)CC(=O)NCCO)C(C)(C)C	90*	-9	-2	3	1
CCCC(=O)Nc1ccc2c(c1)OC[C@@H](C)N(CC1CCOCC1)C[C@@H](C)[C@@H](OC)CN(C)C2=O	-6[16.7 µM]	.	.	-5	.
Oc1ccccc1-c1nnc(SCCN2CCOCC2)n1Cc1ccccc1	-1	241*	2	?	-21
COc1ccc(CNC(=O)N(C)C[C@H]2OCc3ccccc3-c3c(n(C)c4ccccc34)C(=O)N([C@@H](C)CO)C[C@@H]2C)cc1	58*[16.7 µM]	.	.	-1	.
Cc1ccc(S(=O)(=O)c2c(N)n(CCC(C)C)c3nc4ccccc4nc23)cc1	81*	55	.	3	5
C[C@@H]1CN([C@H](C)CO)C(=O)c2cc(-c3cccc(F)c3)cnc2O[C@@H]1CN(C)S(=O)(=O)c1cccc(F)c1	9[16.7 µM]	-1[16.7 µM]	.	.	.
CCCCCCCCN1C(=O)[C@H](CC(=O)NCc2ccc(OC)c(OC)c2)C[C@@]2(C(=O)OCC)CCC=C12	35	.	-5	.	.
COc1ccc(-c2nn(-c3ccccc3)cc2C(=O)O)cc1	-28	-4	-2	6	4
SMILES	HIV Env fusion	miR-122 sensor	Wnt act	esBAF inh	MITF act
C[C@@H]1CN([C@@H](C)CO)S(=O)(=O)c2ccc(C3=CCCCC3)cc2O[C@@H]1CN(C)C(=O)Nc1ccc2c(c1)OCO2	.	-46[16.7 µM]	.	2	.
CCOc1ccccc1-c1nc(-c2ccc(C)nc2OC)no1	-230	130*	51*	69*	.
CN1c2ccc(C3=CCCCC3)cc2[C@H]2[C@H](CCN2C(=O)C2CCCCC2)[C@H]1CO	34[16.7 µM]	.	.	.	.
COc1cc(/C=N/N(C)c2ccccc2)cc(Cl)c1O	-53	8	9	50*	24
Nc1ccc(-c2nc3ncccc3o2)c(Cl)c1	-108	.	42*	?	43
COc1cccc(S(=O)(=O)N[C@@H]2CC[C@@H](CCn3cc(-c4ccccn4)nn3)O[C@@H]2CO)c1	-3[16.7 µM]	.	.	2	.
Cc1ccc(S(=O)(=O)N2CCCC(C(=O)Nc3cccnc3)C2)cc1 (configuration not stated)	-9	-21	.	8	.
CCCSc1nsc(NC(=O)c2cccnc2OCC)n1	2	.	-1	.	-10
CCCOC(=O)C1C2C=CC(C3CC23)C1C(=O)OCC(=O)c1ccccc1 (configuration not stated)	62*	15	.	9	.
CC1(C)Cc2nc3sc4c(NCCO)ncnc4c3cc2CS1	-33	-6	9	16	17
COc1ccccc1C(=O)Nc1ccc(Br)c2cccnc12	10	-2	-1	8	.
COc1ccccc1CNS(=O)(=O)c1ccc(-c2cc(C)no2)cc1	-261	?	-14	-21	-35
COc1ccc(-c2nn(-c3ccccc3)cc2C#N)cc1	.	-1	.	45*	105*
O=C(Nc1ccc(N2CCN(C(=O)c3cccs3)CC2)cc1)c1ccccc1F	2	.	-3	-1	4
Cc1ccc(-c2cc(NC(=O)c3ccccc3)on2)cc1	-45	0	34*	60*	75
Cc1ccc2cc(/C=C/C(=O)c3ccco3)c(Cl)nc2c1	-163	3	60*	.	.
O=C(Nc1cccc2ccccc12)c1ccc2sc([C@@H]3O[C@H](CO)[C@@H](O)[C@H]3O)nc2c1	-8	-3	0	42*	.
Cc1cc(NC(=O)c2ccc(S(=O)(=O)Nc3ccccc3)cc2)no1	-33	13	-7	1	.
Cc1cc2sc(NC(=O)c3ccco3)nc2cc1Cl	-106	7	30*	9	.
COc1ccc(S(=O)(=O)N[C@@H]2CC[C@H](CC(=O)O)O[C@H]2CO)cc1	6[16.7 µM]	.	.	0	.
O=C(C[C@@H]1CC[C@@H](NC(=O)CCN2CCCCC2)[C@@H](CO)O1)NCc1ccc(Cl)c(Cl)c1	-51[16.7 µM]	-4[16.7 µM]	.	-4	.
CN1C(=O)c2cc(NC(=O)c3cscn3)ccc2OC[C@H]2O[C@@H](CC(=O)N3CCOCC3)CC[C@@H]21	-3[16.7 µM]	-1[16.7 µM]	.	-7	.
